Screens deposited in PubChem by National Center for Advancing Translational Sciences (NCATS).
Sampled rows, rich in hits. Any-hit rate of the full collection: about 6%.
VDR inhibitor = vitamin D3 receptor (human) inhibition; P11473; VDR-SRC2-3 peptide fluorescence polarization, 2 h; Potency, µM, without a hit: max response, negative = inhibition, most hits filed as inhibitors; 400,000 compounds, 0.93% hits; AID 504847
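Fluorescence polarization assay measuring small-molecule disruption of VDR binding to the coregulator peptide SRC2-3. Compounds were pin-transferred (23 nl) into the reagent mix and incubated 2 h at room temperature before reading.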
Tau FP inhib = blocks human tau fibril formation measured by polarization. K18 P301L tau heparin fibrillization, Alexa594 FP, 6 h. Potency, µM (top dose mostly 57.7 µM), inactives show at the top dose activity, negative = inhibition, hits mostly inhibitors. 280,000 compounds, 0.39% hits; also: nearly all actives have a fitted effect of over 55% in size
Target sequence (P10636 561-689 P618L limits assumed): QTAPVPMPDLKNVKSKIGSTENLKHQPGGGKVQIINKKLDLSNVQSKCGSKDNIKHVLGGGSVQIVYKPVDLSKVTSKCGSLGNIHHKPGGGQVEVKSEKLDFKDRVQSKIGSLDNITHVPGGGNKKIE
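Read-out: fluorescence polarization of Alexa 594-labeled tau (0.24 uM), 555 nm excitation, 632 nm emission. Mixtures held 15 uM unlabeled K18 P301L, compound and 20 uM heparin, pH 7 acetate buffer, incubated 6 hr at 37 C.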
Sfp PPTase inh = inhibitors of Bacillus subtilis Sfp phosphopantetheinyl transferase; Potency, µM, for inactives: largest response in the series, negative = inhibition, actives largely listed as inhibitors; AID 1490; Biochemical Sfp PPTase activity, qHTS; 310,000 compounds, 3.5% hits; Q9F4F7;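 also: the enzyme is Sfp with the accession as filed and its product quenches rhodamine fluorescence; 0% = enzyme reaction without inhibitor and -100% = no enzyme wells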
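Compounds were incubated with enzyme (final 15 nM) for 15 min at room temperature before substrate addition started the reaction. Fluorescence at 525 nm excitation, 598 nm emission was recorded immediately and after 30 minutes.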
Tau fluor cs = counter-screen for tau fibril formation inhibitors. tau K18 P301L Alexa594 fluorescence, heparin fibrillization. Potency, µM (titrated, usually from 57.7 µM), for the others: at the top dose activity change, negative = decrease. 280,000 compounds, 0.93% hits. AID 1463; also: nearly all actives have a fitted effect of over 55% in size
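Human K18 P301L tau (15 uM unlabeled plus 0.24 uM Alexa 594-labeled, final) in 100 mM sodium acetate pH 7 was mixed with compound and 20 uM heparin and incubated 6 hr at 37 C.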
PLK1 PBD block = inhibitors of human PLK1 polo-box domain binding | Plk1 PBD binding of FITC phosphopeptide, fluorescence polarization | Potency, µM, inactives show max response, negative = inhibition, hits mostly inhibitors | 360,000 compounds, 2.8% hits | AID 720504; also: series mostly up to about 57 µM; nearly all actives have a fitted effect of over 65% in size
Target sequence (P53350 whole entry, looked up, the tested form may be a part): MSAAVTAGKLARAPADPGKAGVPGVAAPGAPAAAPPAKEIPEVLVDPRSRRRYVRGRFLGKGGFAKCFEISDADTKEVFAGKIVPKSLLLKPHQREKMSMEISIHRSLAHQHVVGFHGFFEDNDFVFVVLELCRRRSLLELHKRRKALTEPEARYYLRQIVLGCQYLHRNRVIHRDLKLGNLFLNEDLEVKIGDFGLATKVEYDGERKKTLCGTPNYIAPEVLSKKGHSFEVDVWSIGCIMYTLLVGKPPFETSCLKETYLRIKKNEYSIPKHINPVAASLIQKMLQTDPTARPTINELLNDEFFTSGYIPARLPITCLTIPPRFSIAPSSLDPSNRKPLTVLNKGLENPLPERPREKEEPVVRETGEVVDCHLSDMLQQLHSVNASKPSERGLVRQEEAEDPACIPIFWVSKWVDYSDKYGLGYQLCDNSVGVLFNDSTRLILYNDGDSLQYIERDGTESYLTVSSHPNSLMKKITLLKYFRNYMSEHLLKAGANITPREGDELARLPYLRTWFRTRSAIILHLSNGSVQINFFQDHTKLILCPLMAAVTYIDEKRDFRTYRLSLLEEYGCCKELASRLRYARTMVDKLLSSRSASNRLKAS
Tau fibril ThT = tau fibrillization inhibition (ThT binding); P10636; recombinant tau K18 P301L (four-repeat tau fragment), heparin-induced fibrillization, ThT fluorescence; Potency, µM (doses to about 57.4 µM), without a hit: at the highest dose activity, negative = inhibition, actives largely listed as inhibitors; 270,000 compounds, 2.1% hits; AID 1460; also: nearly all actives have a fitted effect of over 55% in size
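Tau K18 P301L fragment (15 uM unlabeled plus 0.24 uM Alexa 594-labeled) in 100 mM sodium acetate pH 7 with compound, fibrillization induced by 20 uM heparin for 6 hr at 37 C. Thioflavin T (30 uM) added, fluorescence read after 1 hr (ex 450, em 510 nm).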
* hit, by the source's call; ? = inconclusive; · = no result shown; [ ] = another dose, or the depositor's remark. Calls follow the shape of the dose curve; as a rule, active = well fitted curve in the direction sought with a large enough effect; inconclusive = small, poorly fitted or top-dose-only effect, or another doubt; inactive = no such curve, though single readings can be large; an effect the other way counts as inactive or inconclusive. Unless noted, % is scaled to controls: 0 for no effect and ±100 for the full control effect; potency is read from the fitted curve at half-maximal effect.

SMILES	VDR inhibitor	Tau FP inhib	Sfp PPTase inh	Tau fluor cs	PLK1 PBD block	Tau fibril ThT
CN1CCN(NC(=O)c2ccc(Br)s2)CC1	?	-11%	15%	-6%	30µM*	·
N#C/C(=N\Nc1cc(Cl)cc(Cl)c1)c1nnc2n1CCCCC2	11%	-1%	?	-3%	-22%	0%
O=C(CN1C(=O)COc2ccccc2C1=O)c1ccc2c(c1)OCCO2	-4%	·	4%	·	5%	·
Cc1ccc(C)c(N2CCN(C(=O)CCS(=O)(=O)c3cc(Br)cc4c3N(C(=O)C3CC3)CC4)CC2)c1	8%	-5%	·	-19%	·	-10%
COC(=O)[C@H](Cc1ccccc1)NC(=O)c1cc(COc2c(F)cccc2F)on1	-29%	·	12%	·	30µM*	·
COc1ccc(CC(=O)NCc2ccc3c(c2)OCO3)cc1	5%	-5%	5%	-18%	24µM*	-22%
O=C(CCCCCN1C(=O)CCC1=O)Nc1ccc2c(c1)OCO2	-16%	5%	15%	-6%	24µM*	?
COc1cc(C2C(=O)N(C3CCCCC3)CC(=O)N2CCC2=CCCCC2)ccc1OC(C)C (stereo not given)	5%	2%	·	6%	·	-4%
COc1ccc(NC(=O)c2cc(S(=O)(=O)N3CCCC3)ccc2OC)cc1	-27%	-8%	11%	-17%	17µM*	-5%
Cc1ccsc1C(=O)N1CCCC(N(C)Cc2ccccc2)C1 (stereo not given)	7%	·	16%	·	6%	·
Cc1cc(S(=O)(=O)ON2C(=O)c3ccccc3C2=O)ccc1F	32µM*	·	11µM*	·	6.7µM*	·
COc1ccccc1-c1cn[nH]c1-c1ccc(OCc2ccccc2F)cc1O	32%	?	14%	10µM*[quencher]	3%	-18%
C=CCNc1sc(C(=O)c2ccccc2)c(N)c1-c1nc2ccccc2s1	-14%	-7%	20µM*	-4%	17µM*	-7%
Cc1ccccc1NC(=O)Cn1nnc(C(=O)NCc2ccco2)c1N	-25%	-5%	4%	8%	27µM*	5%
O=C(CN1C(=O)/C(=C2/SC(=S)N(CCS(=O)(=O)O)C2=O)c2ccccc21)Nc1cccc(Br)c1	?	·	·	·	27µM*	·
O=C(O)C(Cc1ccc(Cl)cc1)NS(=O)(=O)c1ccc(Cl)cc1 (stereo not given)	10%	·	3%	·	-1%	·
COc1cc2c(cc1OC)C(/C=C/c1ccc(OC)c(OC)c1OC)=NCC2	50µM*	-11%	?	-16%	·	?
O=C(/C=C/c1cccs1)N1CCN(c2ccc(O)cc2)CC1	0%	3%	45µM*	-17%	-11%	?
COc1ccc(C2CC(=O)N3CN(C4CCCCC4)CSC3=C2C#N)c(OC)c1 (stereo not given)	?	?	·	-22%	·	25µM*
CCCCCCOc1ccc(C2C(=O)N(C3CCCCC3)CC(=O)N2CCC)cc1 (stereo not given)	7%	5%	·	-6%	·	?
O=C(CN1CCCc2ccccc21)N/N=C/c1ccccc1	2%	11%	16%	?	-11%	?
COC(=O)c1cc(S(=O)(=O)NCCN2CCN(c3ccccc3F)CC2)c[nH]1	-20%	·	19%	·	21µM*	·
CC(=O)CCc1ccc(OCC(=O)Nc2cccc(S(=O)(=O)N(C)c3ccccc3)c2)cc1	13%	·	·	·	-6%	·
Cc1cccc(-n2nc3c(c2NC(=O)CCCl)CSC3)c1	-8%	·	45µM*	·	-19%	·
COc1ccc(NC(=O)CN2CCN(CC(=O)Nc3ccc4c(c3)OCO4)CC2)cc1	7%	4%	13%	0%	0%	-2%
SMILES	VDR inhibitor	Tau FP inhib	Sfp PPTase inh	Tau fluor cs	PLK1 PBD block	Tau fibril ThT
CC(=Nc1ccc(Br)cc1)c1sc2ccccc2c1O	-2%	3%	32µM*	?	?	?
c1ccc2c(c1)Nc1cc3ccccc3cc1S2	6%	?	6%	?	-15%	2.2µM*
O=C1CSC(c2ccccc2F)N1 (stereo not given)	-2%	13%	0%	-7%	-16%	·
C(=N\Nc1nc(-c2ccccc2)cs1)/c1ccncc1	10%	7%	?	13µM*[quencher]	-20%	16µM*
CC(C)(C)S(=O)(=O)/C(C#N)=C/c1sccc1C1OCCO1	?	3%	4%	-11%	21µM*	-10%
O=c1cc(-c2ccc(C3CCCCC3)cc2)[nH][nH]1	-22%	-6%	0%	-21%	24µM*	?
Cc1oc(=O)c(NC(=O)c2ccccc2)cc1C(N)=O	16%	8%	15%	6%	-2%	3%
COc1cc(CNCc2ccccn2)ccc1OCc1cccc(Cl)c1	2%	-3%	79µM*	-9%	3%	2%
Nc1nn(-c2ccccc2)c(N)c1N=Nc1cccc(F)c1	?	3%	3%	-21%	-9%	10µM*
CCn1c(C(=O)NCc2ccccc2C)cc2oc3ccccc3c21	-5%	-4%	·	?	·	?
COc1ccc(NC(=O)Cn2cnc3sc(C)c(S(=O)(=O)N4CCOCC4)c3c2=O)c(OC)c1	20%	0%	14%	-4%	-15%	-5%
Cc1nc2ccc(NC(=O)c3ccc(Cl)c([N+](=O)[O-])c3)cc2s1	7%	-10%	1%	?	-3%	?
Cc1ccccc1-c1cc2nc(NCCN3CCNC3=O)n(C)c(=O)c2s1	·	·	·	·	-13%	·
COC(=O)c1cccnc1	?	0%	3%	-2%	·	-10%
CCOc1ccc(-n2c(SCC(=O)N3CCC(C)CC3)nc3c([nH]c4ccccc43)c2=O)cc1	1%	-1%	·	6%	·	13%
CS(=O)(=O)c1ccc(Sc2nc3ccccc3s2)c([N+](=O)[O-])c1	-6%	10%	-5%	?	-15%	?
C[C@H]1C[C@@H]2[C@H]3CCC4=CC(=O)C=C[C@@]4(C)[C@@]3(Cl)[C@@H](O)C[C@]2(C)[C@]1(OC(=O)c1ccco1)C(=O)CCl	1%	·	35µM*	·	·	·
CC1C(=O)NN=C1C(=O)N/N=C\C(Br)=C\c1ccccc1 (stereo not given)	-7%	7%	50µM*	-1%	-5%	1%
Clc1cccc(Cl)c1CNc1ccc(N2CCCC2)cc1	?	?	?	?	?	7.9µM*
CC(C)c1ccc2occ(CC(=O)Nc3cccc(C(F)(F)F)c3)c2c1	16%	18µM*	·	?	·	-4%
Nc1nc(SCC(=O)N2CCCC2)[nH]c(=O)c1-c1ccccc1	0%	-1%	1%	0%	6.7µM*	-1%
